tim10-1 inh = inhibits growth of tim10-1 mutant yeast; 2.2% of 330,000 active; inhibition, % at 20 µM; S. cerevisiae tim10-1 ts strain growth, BacTiter-Glo, 24 h;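 active = inhibition of at least 40%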;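 also: mutant grown at 25 °C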
TIM10 inh = TIM10 yeast growth inhibition | S. cerevisiae TIM10 strain growth, BacTiter-Glo luminescence, 24 h | inhibition, % at 10 µM | 1.4% of 330,000 active | AID 463195;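 active = inhibition of 40% or more at the single tested concentration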;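 also: wild-type TIM10 isogenic control strain grown at permissive 25 °C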
tim23-1 inh = inhibits growth of tim23-1 mutant yeast; S. cerevisiae tim23-1 growth, BacTiter-Glo luminescence, 24 h; inhibition, % at 20 µM; 1.3% of 330,000 active; AID 463212;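 active = growth inhibition of the mutant yeast at or above 50%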;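 also: temperature-sensitive mutant grown at 25 °C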
NALP3 yeast inh = inhibitors of NALP3 inflammasome in yeast. Yeast reconstituted NLRP3/ASC/caspase-1, beta-gal luminescence, 24 h. inhibition, % at 10 µM. 0.39% of 330,000 active;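 active = inhibition of 50% or more; inactive = inhibition below 50%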
PfHsp90 yeast 2 = inhibits growth of yeast expressing Plasmodium falciparum Hsp90 | S. cerevisiae expressing PfHsp90, BacTiter-Glo ATP, 48 h; yeast lacking PDR1 and PDR3 efflux regulators | inhibition, % at 9.4 µM | 0.32% of 310,000 active;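 active = every replicate shows inhibition above about 80%, whatever the replicate mean, limit read from the data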
tim10-1 conf = tim10-1 yeast growth inhibition, confirmed | S. cerevisiae tim10-1 ts strain growth, BacTiter-Glo, 24 h | inhibition, % at 20 µM | shares compounds with tim10-1 inh | 56% of 7,400 active;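 active = inhibition of yeast growth at or above a set limit in either of two repeat tests at 20 µM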;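 also: tim10-1 mutant grown at permissive 25 °C to find synthetic lethal compounds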
Of the large screens only hits and unclear results are named; the others gave an inactive call (follow-up assays come after a bar, where shown). Sampled rows, rich in hits. Any-hit rate of the full collection: about 3.7%.

Cc1cccc2c1N(CCCOc1ccc(C(C)(C)C)cc1)C(=O)C2=O	tim10-1 inh 40.3 | tim10-1 conf inactive
C=CCn1c(=O)c2c(nc3n2CCCN3CCc2ccc(OC)c(OC)c2)n(C)c1=O	none
COC(=O)c1ccccc1NC(=O)Nc1cccc(C)n1	none
COc1ccc(/C=C2\SC(N3CCCCC3)=NC2=O)cc1	tim10-1 inh 47 | tim10-1 conf 44
Cc1ccc(NC(=O)CCS(=O)(=O)c2cccc3nonc23)cc1	none
COc1ccc(S(=O)(=O)Nc2ccccc2C(=O)NCc2cccnc2)cc1OC	none
Cc1cnn(-c2cc(Oc3ccccc3)ncn2)c1	tim10-1 inh 49 | tim10-1 conf inactive
Cn1ccsc1=NC(=O)c1ccc(S(C)(=O)=O)c([N+](=O)[O-])c1	tim10-1 inh 40.1 | tim10-1 conf 27.8
Cc1ccc(C)c(S(=O)(=O)ON2C(=O)c3ccccc3C2=O)c1	tim10-1 inh 70 | tim10-1 conf 52
CC1=CCC2C(=O)N(c3ccc4ccccc4n3)C(=O)C2C1 (centres undefined)	none
C=CCn1c(O)c(N=NC(=S)Nc2ccccc2C)c2cc(S(=O)(=O)N3CCOCC3)ccc21	none
CCNC(=O)COc1ccc(/C=C2\COc3ccccc3C2=O)cc1OC	tim10-1 inh 46 | tim10-1 conf inactive
Cc1ccccc1OCc1n[nH]c(=S)n1Cc1ccccc1	tim10-1 inh 47 | tim10-1 conf inactive
COc1ccccc1NC(=O)c1ccc(COc2ccccc2Br)o1	none
CC1=NN(c2nc(-c3ccc(Cl)cc3)cs2)C(=O)C1	tim10-1 inh 63 | tim10-1 conf 29
CCOC(=O)c1sc(=S)n(Cc2ccccc2)c1N	tim10-1 inh 42 | tim10-1 conf 40
CC(C)(C)c1ccc(-c2n[nH]c(=S)n2Cc2ccccc2)cc1	tim10-1 inh 45 | tim10-1 conf 38
COc1ccc(C2NC(=S)NC(O)(C(F)(F)F)C2C(=O)c2cccs2)cc1 (centres undefined)	tim10-1 inh 42.6 (no result: PfHsp90 yeast 2) | tim10-1 conf inactive
Cc1nn(C)cc1/C=N/NC(=S)Nc1ccc(Cl)cc1Cl	none
C[C@H]1NS(=O)(=O)c2ccc(Br)cc2O[C@H]1c1ccccc1	none (no result: NALP3 yeast inh)
COc1ccccc1NS(=O)(=O)c1cc(NC(=O)c2ccc(Cl)nc2)ccc1Cl	none (no result: PfHsp90 yeast 2)
C[C@@]12CCC=C[C@H]1[C@H](c1ccc3ccccc3c1)N(Cc1ccccc1)C2=O	tim10-1 inh 52 | tim10-1 conf 53
Cc1ccc(-n2nc(-c3cccs3)cc2C(=O)NCC2CCCO2)c(C)c1 (centres undefined)	tim10-1 inh 41 | tim10-1 conf inactive
CCc1cc2cc(C(=O)Nc3ccc(C)cc3)sc2s1	none
COc1cc(OC)cc(C(=O)Nc2nc(-c3ccccc3)c(-c3ccccc3)o2)c1	tim10-1 inh 43.5 | tim10-1 conf 32.8
O=C(NCc1ccccc1)C(c1ccncc1)N(C(=O)c1csnn1)c1cccc(F)c1 (centres undefined)	none
CNc1ccc(/C=C(\C#N)c2ccccn2)cc1[N+](=O)[O-]	none
O=C(Nc1ccccn1)c1ccc2c(c1)S(=O)(=O)c1ccccc1C2=O	none
Cc1ccc2cc(C)c3nnc(SCC(=O)c4cccs4)n3c2c1C	tim10-1 inh 40.1 | tim10-1 conf inactive
Nc1cc2c(cc1C(=O)c1ccc(Cl)cc1)OCCO2	tim10-1 inh 41.2 | tim10-1 conf 33.2
CC(C)c1ccc(/C=C/C(=O)CCC(=O)O)cc1	tim10-1 inh 41 | tim10-1 conf inactive
N/C(=N\OC(=O)c1cccs1)c1cccnc1	none
COc1ccc(NS(=O)(=O)c2ccc(Br)cc2)cn1	none
COc1ccc(-c2sc3ccccc3c2-c2ccc(OCCN(C)C)cc2)cc1	none
CCOC(=O)Cn1nc(NC(=O)c2ccc(C(=O)OC)cc2)cc1C	none
O=C(c1ccc2nc(Cc3ccccc3F)oc2c1)N1CC[C@H](O)C1	none
C/C(=N\NC(=S)Nc1c(C)cccc1C)c1cc2ccccc2o1	tim10-1 inh 42 | tim10-1 conf inactive
C[C@@H]1CC=C[C@H]2[C@H]1C(=O)N(Cc1ccccc1)[C@H]2c1ccoc1	tim10-1 inh 50 (no result: PfHsp90 yeast 2) | tim10-1 conf 34
O=C(Nc1ccc([N+](=O)[O-])cc1)N1CCCCCC1	none
O=C(Nc1ccc(C(=O)N2CCCCC2)cc1)C1=CSCCO1	none
CCOC(=O)/C=C/C(=O)Nc1ccc(S(=O)(=O)N2CCCCCC2)cc1	tim10-1 inh 44.4 (no result: PfHsp90 yeast 2) | tim10-1 conf 34.0
COc1ccccc1/C=C/C(=O)NCC(=O)N/N=C/c1ccc(C)o1	none
Cc1ccc(OC(=O)c2ccc(Cl)c([N+](=O)[O-])c2)cn1	none
Cc1ccccc1C(=O)/C=C1/c2ccccc2CC(C)(C)N1C	tim10-1 inh 42 (no result: PfHsp90 yeast 2) | tim10-1 conf inactive
CCOC(=O)Cn1cnc2c(cnn2-c2ccc(OC)cc2)c1=O	none
CCn1ccnc1CN(C)Cc1cn(-c2cc(C)ccc2C)nc1-c1ccccc1	tim10-1 inh 42 | tim10-1 conf inactive
Cn1c(-c2ccccc2O)cc2ccccc21	tim10-1 inh 48 | tim10-1 conf 29
O=C(c1ccc(Cl)c(Cl)c1)N1CCN(c2ccccn2)CC1	none
Cc1noc(C)c1S(=O)(=O)N(C)C[C@H]1Oc2c(cccc2N(C)C)C(=O)N([C@H](C)CO)C[C@@H]1C	none
COc1ccc(-n2c(C)nc3cc(C(=O)NCc4ccc5c(c4)OCO5)ccc32)cc1	none
Nc1nonc1-n1nnc(C(=O)c2ccccc2)c1-c1ccccc1	tim10-1 inh 41 | tim10-1 conf inactive
Cc1cccc(-c2cc3nc4c(c(N5CCCC(O)C5)n3n2)CCC4)c1 (centres undefined)	tim10-1 inh 47 (no result: PfHsp90 yeast 2) | tim10-1 conf inactive
COCCn1nnnc1C(CC(C)C)N1CCN(c2nc3ccccc3s2)CC1 (centres undefined)	tim10-1 inh 44.5 | tim10-1 conf 32.3
CCCCNC(=S)NNC(=O)c1cc(-c2ccncc2)nc2ccccc12	none
CC(C)(C)NC(=O)Nc1ccc(F)c(Cl)c1	tim10-1 inh 46 | tim10-1 conf 44
O=C(c1ccc(Cl)cc1)N1CCN(S(=O)(=O)/C=C/c2ccccc2)CC1	tim10-1 inh 46 | tim10-1 conf inactive
CC(=O)Nc1ccc(S(=O)(=O)NC2(C(F)(F)F)NC(=O)N(c3ccc(C)cc3)C2=O)cc1 (centres undefined)	none
O=C(c1cc2ccccc2oc1=O)N(Cc1cccs1)Cc1cccs1	tim10-1 inh 42 | tim10-1 conf inactive
Cc1cc(N2CCOCC2)nc2ccc(NC(=S)NCCC(C)C)cc12	tim10-1 inh 43.7 | tim10-1 conf 28.5
CCOC(=O)C1CCN(C(=O)CN(Cc2ccc(Cl)cc2)S(C)(=O)=O)CC1	tim10-1 inh 97 | tim10-1 conf inactive
Cc1ccc(/C(O)=C2\C(=O)C(=O)N(C)C2c2ccc(F)cc2)cc1 (centres undefined)	none
O=C(COC(=O)c1ccc(C(F)(F)F)cc1)NC(=O)NC1CCCC1	none
